{"source": "the supplement of paper PMC6555819", "data": [{"test_system": "VDR:RXRa (NR concentration 270 nM, RXRa partner concentration 90 nM)", "test": "PBM binding z-score (relative to random genomic background probes); higher = stronger binding; sequences stand for … in GC…GCGATTGACAGCGTAGAATGAAGG", "experimental": "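Protein-binding microarray (Agilent 4x180K custom design, double-stranded 60-nt probes: 5' GC cap, 34-nt variable region, 24-nt constant primer region; full probe sequence given). Purified or IVT nuclear receptor:RXRα heterodimers (3:1 NR:RXRα, mostly 270:90 nM) or homodimers were incubated for 1 h in PBS with 2% milk and no ligand, then detected with Alexa488 antibodies. Fluorescence from o1-orientation probes (~5 replicates averaged) was converted to z-scores against 500 random hg19 background probes. Variable regions are seed direct-repeat (DR0–DR5) sites, all their single-nucleotide variants and half-site ablations.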", "values": [{"sequence": "ACAGACAGGAGAGTGAAGGTAACTCAGCTGGACG", "PBM binding z-score": -0.068}, {"sequence": "TGAATGAAGTTATAAGATCAGGGAACGTTGCAAA", "PBM binding z-score": -0.457}, {"sequence": "ACAGACAGGAGATGAAGGTAACTCAGGCTATCAT", "PBM binding z-score": 0.143}, {"sequence": "ATCTCTAGGTAAAGAAAGTTCAGTGAATGCAAAT", "PBM binding z-score": 2.17}, {"sequence": "CATCCAAGGTCAGCAGGTCAGTGAAAGCGACGTG", "PBM binding z-score": 4.18}, {"sequence": "CAAACTAGGTCAAGAGGTCAAAGTCCGCTTCCCG", "PBM binding z-score": 6.26}, {"sequence": "TCTAGTTGGTCACGGAGGTCACACAAGACGGGTA", "PBM binding z-score": 5.67}, {"sequence": "GCTTGTAGATCAGGGTTAAGAAAGACTAAGCTAA", "PBM binding z-score": 0.179}, {"sequence": "CTCGAAAGGTCGGTTGAGGTGAGTGTACGGATAA", "PBM binding z-score": 2.42}, {"sequence": "CCTAGCAGGCCTATCTGGGTCACTCAAGGCTTGA", "PBM binding z-score": 0.253}, {"sequence": "ATCGAAAGCTCGAAGGTGAGTATACCCACCCGAA", "PBM binding z-score": -0.463}, {"sequence": "ACTACTAGTTGAGACGAGGGCAACCGATAGGTTG", "PBM binding z-score": 0.46}, {"sequence": "ATCCCTAGGTAAAGTTCAGTGAAAGATCGATAGA", "PBM binding z-score": 1.37}, {"sequence": "GATACAGGGTCAGCTAGAGGCCAGAGTTTGGAAA", "PBM binding z-score": 3.36}, {"sequence": "ATCTCTAGGTAAGTCTCAGTTCAGTGAAGAACGC", "PBM binding z-score": 0.65}, {"sequence": "TCATATAAGTAAACAGGTGAAAGTCCGTAAGTTA", "PBM binding z-score": 1.28}, {"sequence": "AGTCAAAGTTCATCTAGGCAACGTAAGATATGCT", "PBM binding z-score": 4.9}, {"sequence": "CCTACTGGGCCAAAGCTCATTGATTCCAATGCTC", "PBM binding z-score": -0.593}, {"sequence": "TCGAGTAGGTTACCAATGGGGCAGTCAGCTTTCT", "PBM binding z-score": -0.0931}, {"sequence": "TCATATAGGTAAATGCTAGGTGAAAGTCCGATCT", "PBM binding z-score": 0.886}, {"sequence": "CAAACTAGGTCACCGGATGGTCAAAGTCCGCATG", "PBM binding z-score": 2.78}, {"sequence": "CGACCTAGGTCATCCAGGACAGTGAATACATTGA", "PBM binding z-score": 4.85}, {"sequence": "TCGAGTAGGTCAGGGGCATTCAGAATGGCGTCGA", "PBM binding z-score": 1.55}, {"sequence": "ATCGAAACGTCGAAGGTGAGTATACCCACCCGAA", "PBM binding z-score": -0.229}, {"sequence": "CCAGACAGGTGTAAGGTAACTCAGTCTGGTACGC", "PBM binding z-score": 0.0147}, {"sequence": "ATGTCTAGGTAAAAGTTCAGTGAATCCCGAGGAT", "PBM binding z-score": 1.3}, {"sequence": "TCTTGTAGATCAGCAGGTTAATAAAGCTGGCCAA", "PBM binding z-score": 0.526}, {"sequence": "ATCTCTAGGTAAAGACAGTTCAGTGAATGCAAAT", "PBM binding z-score": 1.53}, {"sequence": "CTCGAAAGGTCGGTTGAGGTTAGTATACGGATAA", "PBM binding z-score": 3.58}, {"sequence": "AGAATGAGGTTACTAAGATCAGGGAATTGCGGTC", "PBM binding z-score": 1.42}, {"sequence": "CCGAGTAGGTTATGGGTCATTCAGGCAACGGTGA", "PBM binding z-score": 2.67}, {"sequence": "GATAAAGGGTCAAGGCCAGAGTACGCGTATTGAT", "PBM binding z-score": 4.56}, {"sequence": "GCAGGCAGGTGAAACGCAGGTAACTCAGGGTGGC", "PBM binding z-score": 0.85}, {"sequence": "ACTATTAGTTGAGACGAGGCCAACCGATAGGTTG", "PBM binding z-score": 0.333}, {"sequence": "GCTCGTTGGTCAGTAAAAGGTCACACACCGGTCG", "PBM binding z-score": 4.26}, {"sequence": "GGAACGAGGGCATTTGAGTTGATAGCATGGCGAT", "PBM binding z-score": 4.22}, {"sequence": "CCTTACGGGTCACTGACAGGTTATAGCCTTTGGA", "PBM binding z-score": 3.77}, {"sequence": "CGTCCAACGTCATAGGAGGTCAGTGAAGACAGAT", "PBM binding z-score": 2.06}, {"sequence": "CCGGCTAGGTCATGGTCAGCTAATCTACAGTATG", "PBM binding z-score": 1.63}, {"sequence": "TCATATAGGTAAACAGGTCAAAGTCCGTAAGTTA", "PBM binding z-score": 2.87}]}]}
